HCMV antiviral: human cytomegalovirus inhibition; HFF cells, HCMV-luciferase reporter, 72 h; active compounds read low; activity change, negative = inhibition, % at 57.5 µM; 410,000 tested, 4.5% active; in the data active means activity change below about -60%; inconclusive means no clear call, values can overlap the other calls; inactive means above about -39%
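Steps: HFFs plated, 16 h 37C; compounds added; HCMV-luciferase added to MOI 1 PFU/cell; 72 h 37C; OneGlo reagent, 5 min room temperature; luminescence read, normalized to controls.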
HCV inh: inhibitors of hepatitis C virus infection | Huh7.5.1 HCVcc-Cre infection, luciferase reporter, 44 h | Potency, µM (top dose mostly 41.8 µM), without a hit: top-dose activity change, negative = inhibition, actives largely listed as inhibitors | 340,000 tested, 3.4% active | AID 651820; further: potency means the concentration at half of the fitted maximal effect
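A cell-based infection assay in which seeded cells (1,000 per well) receive test compound after 4 h, are inoculated with HCVcc-Cre at approximately 0.5 moi, and are incubated 44 h before luminescence detection.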
MARV entry inh: blocks Marburg virus binding to or entry into cells; Marburg virus pseudotyped entry inhibition, cell reporter; Potency, µM (top dose mostly 37.8 µM), for inactives: at the top dose activity change, negative = inhibition, usual class: inhibitors; 300,000 tested, 1.8% active; calls by dose curve; tested in HEK293 cells; further: potency means the concentration at half of the fitted maximal effect
Pf growth 48h: P. falciparum growth inhibition at 48 hours (one generation) | P. falciparum luciferase growth in erythrocytes, 48 h | Potency, µM (highest dose often 28.7 µM), for inactives: at the highest dose activity change, negative = inhibition, hits mostly inhibitors | 310,000 tested, 5.9% active; further: potency means the concentration at half of the fitted maximal effect
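Parasite viability was followed by luminescence of a genomically integrated firefly luciferase. Cultures held 0.1% parasitemia at 2% hematocrit (final), incubated under 5% CO2 at 37 C.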
Pf growth 96h: P. falciparum growth inhibition at 96 hours; Potency, µM (top dose mostly 28.7 µM), for inactives: top-dose activity change, negative = inhibition, actives largely listed as inhibitors; 320,000 tested, 6.9% active; P. falciparum luciferase reporter growth, 96 h; further: potency means the concentration at half of the fitted maximal effect
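Compounds incubated with erythrocytes infected by luciferase-expressing P. falciparum (2% hematocrit, 0.05% parasitemia final) for 96 hours, 37 C in 5% CO2. Growth inhibition scored as decreased luciferase luminescence.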
Lassa entry inh: Lassa virus entry inhibition | Potency, µM (titrated, usually from 37.9 µM), for the others: top-dose activity change, negative = inhibition, usual class: inhibitors | 300,000 tested, 1.2% active | Lassa virus pseudotype entry inhibition, cell reporter | AID 540256; calls by dose curve; tested in HEK293 cells; further: potency means the concentration at half of the fitted maximal effect; nearly all actives have a fitted effect of over 50% in size
* marks the source's active call; other numbers are inactive results; [ ] = another dose, or the depositor's remark. Shown are actives, neighbours in structure and some others; about 14% of the full set was active somewhere. Unless noted, the call rests on the fitted dose curve; in most records, active means well fitted inhibition curve with a large enough effect; inconclusive means small, poorly fitted or top-dose-only effect, or another doubt; inactive means no such curve, though single readings can be large or run the other way. On the % scale 0 is the no-effect control and ±100 the full control effect.

For Fc1cccc(Nc2cc3c(cn2)ncn3CC2CC2)c1 the results were HCMV antiviral -4.
Screening CCOc1ccccc1NC(=O)COC(=O)c1cccc(-c2ccc(OC(C)=O)cc2)c1 returned HCMV antiviral 24, HCV inh -48%, MARV entry inh inconclusive, Pf growth 48h 9.3µM*, Pf growth 96h 9.3µM* and Lassa entry inh -22%.
`COc1ccc(C(=O)C2CCCN(C(=O)CCc3scnc3C)C2)c(C)c1` (stereo not drawn) gave HCMV antiviral -76*, HCV inh inconclusive, MARV entry inh 4%[46.1 µM], Pf growth 48h 2.3µM*, Pf growth 96h 260% and Lassa entry inh -22%[46.1 µM].
Screening CCN(CC)CCN(C(=O)c1ccc(S(=O)(=O)N2CCCC2)cc1)c1nc2cc(C)cc(C)c2s1 returned HCMV antiviral -21, HCV inh -28%, MARV entry inh inconclusive, Pf growth 48h inconclusive, Pf growth 96h inconclusive and Lassa entry inh -12%[46.1 µM].
Screening CCn1cc(C(=O)O)c(=O)c2cc(Br)ccc21 returned HCMV antiviral 7, HCV inh 11%, MARV entry inh 2%, Pf growth 48h 2.6µM* and Lassa entry inh 20%.
O=C(CN1C(=O)CC(c2ccco2)Sc2ccccc21)Nc1ccc2c(c1)OCCO2 (stereo not drawn) was read as HCMV antiviral -36, HCV inh 11µM*, MARV entry inh 1%, Pf growth 48h -15%, Pf growth 96h 0% and Lassa entry inh 2%.
O=C(NCC(c1ccco1)N1CCCCC1)c1ccc(COc2ccc(Cl)cc2)cc1 (stereo not drawn) was read as HCMV antiviral -33, HCV inh inconclusive, MARV entry inh inconclusive and Lassa entry inh 10µM*.
CN(C)c1ccc(/C=C/C(=O)c2cc(Cl)ccc2O)cc1 was read as HCMV antiviral -27, HCV inh inconclusive, Pf growth 48h -7% and Pf growth 96h 18%.
`COc1ccc(CCCNC(=O)C2CCC(=O)N(CC3CCCCC3)C2)cc1` (stereo not drawn) gave HCMV antiviral 2, HCV inh -3%, MARV entry inh 4%, Pf growth 48h inconclusive, Pf growth 96h -4% and Lassa entry inh -7%.
`Cn1cnc(S(=O)(=O)N2CCC(C(=O)Nc3ccc(OC(F)(F)F)cc3)CC2)c1` gave HCMV antiviral -60* and Lassa entry inh 18%[46.1 µM].
`CCC1(CC)C(=O)NC(=O)NC1=NCCc1ccc(O)cc1` gave HCMV antiviral -68*, HCV inh -9%, MARV entry inh 11%, Pf growth 48h -11%, Pf growth 96h 2% and Lassa entry inh 4%.
`N#CC1=C(N)OC2=C(CCc3ccccc32)C1c1ccccc1` (stereo not drawn) gave HCMV antiviral -92*, HCV inh inconclusive, MARV entry inh inconclusive, Pf growth 48h 12µM*, Pf growth 96h 27% and Lassa entry inh inconclusive.
`CN(CC1CCCN(CCc2cccc(C(F)(F)F)c2)C1)C(=O)c1cc2ccccc2o1` (stereo not drawn) gave HCMV antiviral inconclusive, HCV inh inconclusive, Pf growth 48h 10µM* and Pf growth 96h 31%.
`CN(C(=O)CSc1nc2ccc(NC(=O)c3cccc(F)c3)cc2s1)c1ccccc1` gave HCMV antiviral -75*, MARV entry inh inconclusive and Lassa entry inh -26%[46.1 µM].
CCCn1c(SC(C)C(=O)NC2CC2)nnc1-c1ccncc1 (stereo not drawn) was read as HCMV antiviral -25, HCV inh 2%, Pf growth 48h -10% and Pf growth 96h -26%.
Screening COc1ccc(Br)cc1/C=N/NC(=O)C[n+]1ccccc1 returned HCMV antiviral 3, HCV inh 14%, Pf growth 48h 13% and Pf growth 96h 31%.
COc1ccc(-c2cc(-c3ccc(O)cc3)nc(N)c2C#N)cc1OC was read as HCMV antiviral 0, HCV inh inconclusive, MARV entry inh 4.5µM*, Pf growth 48h -5%, Pf growth 96h inconclusive and Lassa entry inh inconclusive.
Screening COc1cccc(CNC(=O)C2CCC(CNS(=O)(=O)c3cccc4cccnc34)CC2)c1 (stereo not drawn) returned HCMV antiviral -2, HCV inh -27%, Pf growth 48h inconclusive and Pf growth 96h inconclusive.

Assay outcomes deposited in PubChem by National Center for Advancing Translational Sciences (NCATS).
